Laboratory results reported in PubChem BioAssay (NCI).
The panel holds about 83,000 compounds, 20% with a hit somewhere; the sample as a whole holds those more often.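 Negative percent growth values reflect cell death: -40 means 40% of the cells present at the start died, and -100 means all died.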 Values without a mark were called inactive. The source made the active and inactive calls. Rule for the calls: active = growth percent below 10; inactive = the rest.

These compounds were tested on SN12C renal (assay: NCI-60 one-dose screen, 48 h (100 = growth as untreated, 0 = no growth, -100 = all killed)). Conditions: 10 µM unless noted.

SMILES | growth
O=C(NNc1nc2cc(C(F)(F)F)ccc2n2cccc12)c1cnccn1 | -59.9% (active)
COc1cc(OC)c2c3nc4cc(C)c(C)cc4nc3n(CCN(C)C)c2c1 | -48.8% (active)
N#Cc1c(-c2cccc(O)c2O)cc(-c2ccc3ccccc3c2)[nH]c1=O | 58.4%
O=c1[nH]n(C(=S)N/N=C/c2ccccc2Cl)c(=O)c2ccccc12 | 7.3% (active)
COc1ccc(C(=O)/C=C/c2cccc(Cl)c2Cl)cc1S(N)(=O)=O | -2.06% (active)
COc1ccc(C(=O)/C=C/c2cccnc2)cc1S(N)(=O)=O | 37.7%
Cc1cc2nc3c4ccccc4n(CC4=NCCN4)c3nc2cc1C | -6.68% (active)
Cc1cc2nc3c([nH]c2cc1C)c1ccc(=O)cc1n3CCN(C)C | 37.7%
O=C1N/C(=N\c2nccs2)S/C1=C\C=C/c1ccccc1 | 39.2%
COc1ccc(C2=NN(c3ccccc3)C(c3ccc(OCc4ccccc4)c(OC)c3)C2)cc1OC (stereo not given) | 100%
Nc1n[nH]c2cccc(C#Cc3cccc(NC(=O)c4cccc(Cl)c4)c3)c12 | 28.5%
O=C(Cn1c2c(sc1=O)[C@H]1[C@@H](O)[C@@H](O)[C@H](O)[C@@H]1CS2)N1CCOCC1 | 102%
CC(=O)Nc1cccc(Nc2nc(N[C@H]3CCCc4ccccc43)c3ccccc3n2)c1 | 103%
N/C(=N\c1nc2ccccc2s1)NC(=O)NCCCCCCO | 45.5%
CN(C)CCn1c2ccccc2c2nc3cc(C(F)(F)F)ccc3nc21 | 21.7%
